In all, about 5,500 compounds went through this assay and about 2,000 (36%) were called active. Not shown: some 18% with an inconclusive outcome. Rule as the data show it: active = normalized growth mostly below about 0.91 (no sharp cut-off); inconclusive = no clear call, values can overlap the other calls; inactive = mostly above about 0.92. Some of the results follow.
Experiment: chemical genetic growth profiling, strain panel (AID 1159580);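 also: tested at 20 µM; growth read once vehicle control cultures reached saturation at 30 °C; 1 = growth at the plate median or of vehicle wells; lower values mean less growth of the strain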
Settings: growth OD

Measured: normalized growth

CCCc1cc(=O)[nH]c(=S)[nH]1
inactive: S. cerevisiae deletion strains, locus YJR075W, strain HOC1, hits give low values 1.02 | S. cerevisiae deletion strains, locus YKL009W, strain mrt4, hits give low values 0.994 | S. cerevisiae deletion strains, locus YKL068W, hits give low values 1 | S. cerevisiae deletion strains, locus YKL085W, strain MDH1 (second series), hits give low values 1 | S. cerevisiae deletion strains, locus YKL085W, strain MDH1, hits give low values 1 | S. cerevisiae deletion strains, locus YKL160W, strain elf1, hits give low values 1.03 | S. cerevisiae deletion strains, locus YKL190W, strain CNB1, hits give low values 1 | S. cerevisiae deletion strains, locus YKR001C, strain vps1, hits give low values 1 | S. cerevisiae deletion strains, locus YKR026C, strain gcn3, hits give low values 1.01 | S. cerevisiae deletion strains, locus YKR091W, strain srl3, hits give low values 1.01 | S. cerevisiae deletion strains, locus YLL001W, strain dnm1, hits give low values 1.01 | S. cerevisiae deletion strains, locus YLL026W, hits give low values 1.02 | S. cerevisiae deletion strains, locus YLL041C, strain sdh2, hits give low values 1.03 | S. cerevisiae deletion strains, locus YLR027C, strain aat2, hits give low values 1.01 | S. cerevisiae deletion strains, locus YLR039C, strain RIC1, hits give low values 1.03 | S. cerevisiae deletion strains, locus YLR058C, strain SHM2, hits give low values 1.02 | S. cerevisiae deletion strains, locus YLR102C, strain apc9, hits give low values 0.992 | S. cerevisiae deletion strains, locus YLR113W, strain HOG1, hits give low values 0.989 | S. cerevisiae deletion strains, locus YLR221C, strain rsa3, hits give low values 1.02 | S. cerevisiae deletion strains, locus YLR258W, strain gsy2, hits give low values 1.01 | S. cerevisiae deletion strains, locus YLR262C, strain YPT6 (second series), hits give low values 1.02 | S. cerevisiae deletion strains, locus YLR262C, strain YPT6, hits give low values 1.04 | S. cerevisiae deletion strains, locus YLR268W, strain sec22, hits give low values 1.01 | S. cerevisiae deletion strains, locus YLR320W, strain mms22, hits give low values 1.03 | S. cerevisiae deletion strains, locus YLR330W, strain CHS5, hits give low values 1.02 | S. cerevisiae deletion strains, locus YLR342W, strain FKS1 (second series), hits give low values 1 | S. cerevisiae deletion strains, locus YLR342W, strain FKS1, hits give low values 1.03 | S. cerevisiae deletion strains, locus YLR357W, strain rsc2, hits give low values 1.05 | S. cerevisiae deletion strains, locus YLR370C, strain arc18, hits give low values 1.01 | S. cerevisiae deletion strains, locus YLR371W, strain rom2, hits give low values 0.994 | S. cerevisiae deletion strains, locus YLR384C, strain iki3, hits give low values 1.03 | S. cerevisiae deletion strains, locus YLR418C, strain cdc73, hits give low values 1 | S. cerevisiae deletion strains, locus YML016C, strain PPZ1, hits give low values 1.01 | S. cerevisiae deletion strains, locus YML032C, strain rad52, hits give low values 0.989 | S. cerevisiae deletion strains, locus YML120C, strain ndi1, hits give low values 1 | S. cerevisiae deletion strains, locus YML124C, strain tub3, hits give low values 0.996 | S. cerevisiae deletion strains, locus YMR058W, strain fet3, hits give low values 1 | S. cerevisiae deletion strains, locus YMR078C, strain ctf18, hits give low values 1 | S. cerevisiae deletion strains, locus YMR125W, strain sto1, hits give low values 1.03 | S. cerevisiae deletion strains, locus YMR129W, hits give low values 1.02 | S. cerevisiae deletion strains, locus YMR205C, strain PFK2, hits give low values 1.03 | S. cerevisiae deletion strains, locus YMR223W, strain ubp8, hits give low values 0.974 | S. cerevisiae deletion strains, locus YMR231W, strain pep5, hits give low values 1.02 | S. cerevisiae deletion strains, locus YMR263W, strain SAP30, hits give low values 1.02 | S. cerevisiae deletion strains, locus YMR307W, strain GAS1, hits give low values 1.07 | S. cerevisiae deletion strains, locus YNL067W, strain RPL9B, hits give low values 1.02 | S. cerevisiae deletion strains, locus YNL071W, strain lat1, hits give low values 1 | S. cerevisiae deletion strains, locus YNL128W, strain TEP1, hits give low values 1.02 | S. cerevisiae deletion strains, locus YNL153C, strain GIM3, hits give low values 1.02 | S. cerevisiae deletion strains, locus YNL183C, strain NPR1, hits give low values 0.966 | S. cerevisiae deletion strains, locus YNL209W, strain ssb2, hits give low values 1.02 | S. cerevisiae deletion strains, locus YNL233W, strain BNI4, hits give low values 1.02 | S. cerevisiae deletion strains, locus YNL248C, strain rpa49, hits give low values 1.03 | S. cerevisiae deletion strains, locus YNL250W, strain rad50, hits give low values 0.994 | S. cerevisiae deletion strains, locus YNL271C, strain bni1, hits give low values 1 | S. cerevisiae deletion strains, locus YNL298W, strain CLA4, hits give low values 1.01 | S. cerevisiae deletion strains, locus YNL307C, strain MCK1, hits give low values 0.998 | S. cerevisiae deletion strains, locus YNL322C, strain KRE1 (second series), hits give low values 1.02 | S. cerevisiae deletion strains, locus YNL322C, strain KRE1, hits give low values 1.01 | S. cerevisiae deletion strains, locus YNR049C, strain mso1, hits give low values 1.01 | S. cerevisiae deletion strains, locus YNR052C, strain pop2, hits give low values 0.991 | S. cerevisiae deletion strains, locus YOL006C, strain TOP1, hits give low values 1.04 | S. cerevisiae deletion strains, locus YOL012C, strain htz1 0.884 | S. cerevisiae deletion strains, locus YOL147C, strain pex11, hits give low values 0.996 | S. cerevisiae deletion strains, locus YOR001W, strain rrp6, hits give low values 1.02 | S. cerevisiae deletion strains, locus YOR061W, strain CKA2, hits give low values 1.01 | S. cerevisiae deletion strains, locus YOR069W, strain VPS5, hits give low values 0.999 | S. cerevisiae deletion strains, locus YOR070C, strain gyp1, hits give low values 1.02 | S. cerevisiae deletion strains, locus YOR080W, strain dia2, hits give low values 1.03 | S. cerevisiae deletion strains, locus YOR083W, strain WHI5, hits give low values 0.996 | S. cerevisiae deletion strains, locus YOR106W, strain vam3, hits give low values 1.02 | S. cerevisiae deletion strains, locus YOR136W, strain idh2, hits give low values 0.979 | S. cerevisiae deletion strains, locus YOR144C, strain elg1, hits give low values 0.999 | S. cerevisiae deletion strains, locus YOR184W, strain ser1, hits give low values 0.98 | S. cerevisiae deletion strains, locus YOR231W, strain MKK1, hits give low values 0.993 | S. cerevisiae deletion strains, locus YOR265W, strain rbl2, hits give low values 1.01 | S. cerevisiae deletion strains, locus YOR270C, strain vph1, hits give low values 1.1 | S. cerevisiae deletion strains, locus YOR290C, strain snf2, hits give low values 1.03 | S. cerevisiae deletion strains, locus YOR316C, strain cot1, hits give low values 0.993 | S. cerevisiae deletion strains, locus YPL051W, strain arl3, hits give low values 1.02 | S. cerevisiae deletion strains, locus YPL055C, strain LGE1, hits give low values 1.03 | S. cerevisiae deletion strains, locus YPL078C, strain atp4, hits give low values 1.02 | S. cerevisiae deletion strains, locus YPL106C, strain sse1, hits give low values 1.04 | S. cerevisiae deletion strains, locus YPL240C, strain hsp82, hits give low values 1.01 | S. cerevisiae deletion strains, locus YPL256C, strain CLN2, hits give low values 1.02 | S. cerevisiae deletion strains, locus YPR119W, strain clb2, hits give low values 0.99 | S. cerevisiae deletion strains, locus YPR141C, strain kar3, hits give low values 0.992 | S. cerevisiae deletion strains, locus YPR163C, strain tif3, hits give low values 0.992 | S. cerevisiae deletion strains, locus YPR167C, strain met16, hits give low values 0.983 | S. cerevisiae deletion strains, strain wtn01, hits give low values 0.997 | S. cerevisiae strains, strain wild type, hits give low values 1.01
